Assay outcomes from PubChem BioAssay.
D3 ag – D3 dopamine receptor (human) agonism | P35462 | D3R DiscoveRx beta-arrestin cells, luminescence, 90 min | max activation, % | 410,000 compounds, 0.58% hits | AID 652048; in the data active means max activation above about 30%; further: 0% is about no effect
Target sequence (P35462 whole entry, looked up): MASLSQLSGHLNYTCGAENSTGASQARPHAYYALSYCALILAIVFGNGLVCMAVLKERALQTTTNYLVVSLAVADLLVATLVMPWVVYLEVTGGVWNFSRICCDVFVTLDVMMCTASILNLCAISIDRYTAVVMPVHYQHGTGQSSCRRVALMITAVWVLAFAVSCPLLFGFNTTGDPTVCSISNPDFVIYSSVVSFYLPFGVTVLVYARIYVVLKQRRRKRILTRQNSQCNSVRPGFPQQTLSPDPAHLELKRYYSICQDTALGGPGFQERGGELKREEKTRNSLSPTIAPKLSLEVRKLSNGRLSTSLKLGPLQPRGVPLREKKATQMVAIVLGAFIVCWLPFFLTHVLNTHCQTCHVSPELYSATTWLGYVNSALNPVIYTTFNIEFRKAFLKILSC
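Agonist-mode cell screen: cells plated at 1500/well and incubated overnight at 37 °C, then exposed to library compounds for 90 min at 37 °C. Detection reagent was added for 30–60 min at room temperature, and luminescence was read.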
ATXN2 expr inh – ATXN2 expression inhibition | HEK-293 ATXN2-luciferase reporter, luminescence, 24 h | 360,000 compounds, 0.72% hits | Potency, µM (series often up to 57 µM), for the others: top-dose activity change, negative = inhibition, most hits filed as inhibitors; further: potency means the concentration at half of the fitted maximal effect; on the % scale 0 is the no-effect control and ±100 the full control effect; nearly all actives have a fitted effect of over 55% in size
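ATXN2-luciferase reporter cells (luciferase flanked by upstream and downstream ATXN2 gene portions) were treated 24 h at 37 °C with compounds at up to 57 uM. SteadyGlo luminescence gave expression; GF-AFC fluorescence gave viability.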
TGFb SMAD3 inh – inhibitors of TGF-b signaling | Potency, µM (top dose mostly 46.1 µM), inactives show at the highest dose activity, negative = inhibition, usual class: inhibitors | AID 588855 | 410,000 compounds, 1.2% hits | HepG2 CAGA-GFP TGF-b/SMAD3 reporter, GFP fluorescence, 18 h; TGF-beta stimulated, 500 pg/mL final; further: potency means the concentration at half of the fitted maximal effect; on the % scale 0 is the no-effect control and ±100 the full control effect; nearly all actives have a fitted effect of over 65% in size
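TGF-beta reporter screen: HEPG2 CAGA-GFP, 1% FBS, 500 pg/mL TGF-beta final, 18 h; per-cell GFP summed per well; curves fitted and categorized by class.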
D3 antag – blocks the human D3 dopamine receptor; 360,000 compounds, 2.5% hits; P35462; AID 652054; D3R cells, DiscoveRx beta-arrestin luminescence, antagonist mode; active compounds read low; max response, negative = inhibition, %; in the data active means max response below about -50%; inconclusive means no clear call, values can overlap the other calls; further: on the % scale 0 is the no-effect control and ±100 the full control effect
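Cells expressing the human receptor were seeded at 1500 cells/well, incubated overnight at 37 degrees C in 5% CO2, then exposed to library compounds with dopamine controls for 90 minutes at 37 degrees C before luminescent detection.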
ATXN viability – reduces viability in counter-screen for ATXN expression inhibitors. Potency, µM (top dose mostly 56.7 µM), actives largely listed as cytotoxic. S2 cells (HEK-293 line with an ATXN2-luciferase reporter) viability, CellTiter-Fluor protease fluorescence, 24 h. 400,000 compounds, 0.49% hits; further: potency means the concentration at half of the fitted maximal effect; nearly all actives have a fitted effect of over 40% in size
HepG2 viability – HepG2 cytotoxicity, counter-screen for TGF-b inhibitors; HepG2 CAGA-GFP viability, ATP luminescence, 18 h; Potency, µM (titrated, usually from 46.1 µM), for inactives: at the top dose activity change, negative = cytotoxicity, usual class: cytotoxic; 410,000 compounds, 0.76% hits; AID 588856; further: potency means the concentration at half of the fitted maximal effect
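HepG2 CAGA-GFP cells (1000/well, DMEM with 1% FBS) received compound, then TGF-beta at 500 pg/mL final, and were incubated 18 hours at 37 degrees C. Viability was read by CellTiter-Glo luminescence. Media-only wells were set as complete cell-killing and DMSO as no toxicity.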
The depositor's hits bear a star; i = inactive; ? = inconclusive; . = no result given; ! = not confirmed by another sample; [ ] = dose if it differs, or a comment. This is a sample that favours compounds with a hit; in the whole collection about 4.7% have one here. Unless noted, the call rests on the fitted dose curve; in most records, active means well fitted curve in the direction sought with a large enough effect; inconclusive means small, poorly fitted or top-dose-only effect, or another doubt; inactive means no such curve, though single readings can be large; an effect the other way counts as inactive or inconclusive.

SMILES	D3 ag	ATXN2 expr inh	TGFb SMAD3 inh	D3 antag	ATXN viability	HepG2 viability
COc1ccc(NC(=O)COC(=O)c2cc(SC)ccc2Cl)c(OC)c1	32.4*	-4.9%	3.5%	-4.2	i	-4.4%
Cc1c(NC(=O)CSc2nnc(-c3ccncc3)o2)c(=O)n(-c2ccccc2)n1C	3.2	-1.5%	-0.5%	1.9	i	-6.1%
COc1cc(/C=C(\C#N)c2nc3ccccc3s2)cc([N+](=O)[O-])c1O	-6.7	24.3%[11.3 µM]	6.1%	?	i	-19.1%
Cc1cc(NCCCn2ccnc2)n2nc(C)c(-c3ccc(Cl)cc3)c2n1	-0.1	?	-3.6%	-22.9	15.8µM*	-60.8%
CCn1c(O)c(N=NC2=NC(=O)CS2)c2ccccc21	-16.0	16.0%	0.0%	-79.5*	i	-6.0%
Cc1ccc([N+](=O)[O-])c(OCCN2CCc3ccccc3C2)c1	15.3	-4.3%	?	-59.6*	i	-27.4%
O=C(CSc1nccc(=O)[nH]1)Nc1cc(C(F)(F)F)ccc1N1CCOCC1	-10.5	7.1%	-13.6%	-20.7	i	-1.4%
CC1CCN(C(=O)c2[nH]cnc2C(=O)Nc2ccc(Cl)cc2)CC1	45.4*	-19.3%	?	8.9	i	-28.4%
NC(=O)c1cccc(Nc2nc(C(N)COCc3ccccc3)cs2)n1 (configuration not stated)	-2.3	-4.5%	-23.6%	-64.6*	i	-21.2%
O=C(Nc1ccc2c(c1)N(S(=O)(=O)c1cccs1)CCC2)c1c(F)cccc1F	-9.4	3.0%	7.1%	-3.3	i	-2.3%
CCC1CN(C(=O)N2CCC(C(=O)NCc3cccc(OC)c3OC)CC2)c2cc(C)ccc2O1 (configuration not stated)	0.3	-6.9%	11.2µM*!	20.3	i	-18.2%
O=C1CN(C(=O)Cc2ccc(F)cc2)C(c2ccccc2)c2cc(Cl)ccc2N1 (configuration not stated)	2.8	-33.9%	?	.	?	-33.2%
CCc1cccc(NC(=O)CN(C)S(=O)(=O)c2cnc[nH]2)c1	4.0	-4.3%	-13.0%	-52.3*	i	-16.8%
O=C(Nc1ccn(CCCN2CCN(Cc3cccc4ccccc34)CC2)c(=O)n1)OCc1ccccc1	-9.6	28.2µM*	?	-2.1	.	-71.2%
C(=C\c1ccccc1)/CN1CCN(C(CCc2ccccc2)c2nnnn2C2CCCCC2)CC1 (configuration not stated)	-19.9	0.0%	?	-59.0*	?	-4.6%
COc1cccc(C2(CC(=O)N3CCCCC3CO)CC(=O)N(C)C2=O)c1 (configuration not stated)	.	.	.	.	i	.
Cc1cc(N2CCN(C)CC2)nc2ccc(NC(=O)CCC(=O)NCCC3=CCCCC3)cc12	-49.7	4.5%	9.0%	-53.2*	?	5.8%
O=C(Nc1nnc(-c2ccc(Cl)cc2)o1)C1CCCCC1	-2.3	-3.6%	15.3%	-14.1	i	17.7%
COc1ccccc1N1CCN(CCCCN2C(=O)C3CCCCN3C2=O)CC1 (configuration not stated)	-35.0	-3.2%	-1.5%	-77.4*	i	4.6%
COc1ccc(-c2cc3nc(C)c(CCC(=O)N4CCN(c5cc(C)ccc5C)CC4)c(C)n3n2)c(OC)c1	-0.3	3.8%	12.3%	.	i	0.1%
COc1ccccc1-c1cc(C(F)(F)F)nc(S(=O)(=O)CCCC(=O)Nc2cc(OC)c(OC)c(OC)c2)n1	-13.1	14.7%	2.1%	.	i	-15.1%
Cc1ccc(Sc2c(C)nn(C(=O)c3ccc(Cl)cc3)c2C)cc1	-7.9	14.9%	0.4%	.	i	-21.6%
CC(C)(C)n1ncc2c(=O)n(CC(=O)Nc3ccc(Cl)cc3)cnc21	-14.4	-9.4%	23.9%	-53.9*	i	-4.4%
CCC(Cc1ccccc1)NC(=O)c1ccc2nc(N3CCC(C)CC3)sc2c1 (configuration not stated)	1.9	41.4%	0.9%	.	?	1.8%
O=C(CSc1nc(O)c(-c2ccccc2)c(=O)[nH]1)N1CCOCC1	2.9	-7.3%	1.2%	3.7	i	-2.1%
SMILES	D3 ag	ATXN2 expr inh	TGFb SMAD3 inh	D3 antag	ATXN viability	HepG2 viability
C=CC(=O)N1CCc2ccc(-n3c(=O)ccc4cnc5ccc(-c6cnn(C)c6)cc5c43)cc21	.	15.3µM*	.	.	.	.
Cc1c(Cl)cccc1NC(=O)CSc1ncc2c(n1)-c1ccccc1N(C)S2(=O)=O	4.2	-24.5%	9.5%	.	i	4.1%
CCCCN(CCCNC(=S)NCCCc1cnc[nH]1)c1ccc(Br)cn1	.	?	?	.	17.8µM*	-41.1%
CCc1ccc2occ(CC(=O)Nc3sc4c(c3C(=O)NCCOC)CCCC4)c2c1	4.0	20.1%	-3.7%	.	i	-21.6%
Cc1ccc2c(c1)Oc1ccc(NC(=O)CCl)cc1C(=O)N2	0.8	?	14.1µM*	?	10µM*	8.91µM*
Nc1ccc(C(=O)NN2C(=O)[C@H](Cl)C2c2ccc(Cl)cc2)cc1 (some centres not stated)	-11.1	?	0.0%	-8.0	13.4µM*	-87.8%
Cc1cc(Cl)ccc1C(O)c1ncc(-c2cccc3ccccc23)[nH]1 (configuration not stated)	1.5	-20.2%	12.6µM*	0.0	i	-36.9%
Clc1ccc(OCCOCCN2CCc3ccccc3C2)c(Cl)c1	-33.3	-21.3%	?	-74.4*	i	-27.1%
Cc1nnc(NCc2ccc(F)cc2)c2c1nnn2Cc1ccccc1Cl	5.4	5.0%	19.3%	.	i	4.0%
O=C(CCn1c(=O)c2cccn2c2cccnc21)Nc1ccccc1C(F)(F)F	9.8	.	-19.0%	.	.	3.9%
CC(=O)c1ccc(NC(=O)CSc2nc(=O)n(Cc3ccccn3)c3c2CCC3)cc1	-1.0	-8.7%	?	.	i	-27.5%
O=C(CNC(=O)c1ccccc1)N/N=C/c1cc(Br)ccc1O	-21.4	28.2µM*	-2.6%	-13.0	i	-41.8%
